# From ChEMBL document CHEMBL3988442, “University of Dundee, Small-Polar-MMV Screening Library” (2021)
# About 13,000 (27%) of roughly 48,000 compounds showed an effect of 50% or more. The list shows a part of the results.
# Test system: Wolbachia pipientis
# Assay: Anti-Wolbachia Cell-Based Screen
# Assay type: functional
# Design: scale not given: in the data most compounds retested in dose-response had high values
# Conditions: 5 µM
row,Compound,Percent Effect [%]
1,Cc1nnc2n1CCN(CCC(=O)Nc1sccc1C#N)C2,5.791
2,CCCN1CCN(C(=O)CCn2nc(C(F)(F)F)c(Br)c2C)CC1,94.07
3,Cc1ccc(S(=O)(=O)NC(=O)CCOCC(C)C)s1,14.43
4,COc1ccc(S(=O)(=O)NCCC(O)c2ccoc2)c(C)c1 (configuration not stated),14.16
5,Cc1nc(C)n(CC2CCCN(CCC(=O)Nc3cc(C)on3)C2)n1 (configuration not stated),101.8
6,Cc1ccccc1CC1(CO)CCCN(c2ncncc2C(C)C)C1 (configuration not stated),2.064
7,O=C(c1ccoc1)N1CCc2c(COCc3ccncc3)cncc2C1,-1.129
8,CN(CCCc1cc(-c2cccc(F)c2)n[nH]1)C(=O)CCn1cncn1,11.69
9,FC(F)(F)C1CCc2nnc(CNCc3ccsc3)n2C1 (configuration not stated),11.3
10,c1ccc(OCCCN2CCOC(CNc3cccnn3)C2)cc1 (configuration not stated),96.43
11,CN(C)C(=O)[C@@H]1CCO[C@@H]2CCN(CCOCc3ccccc3)C[C@H]21.O=C(O)C(F)(F)F,110
12,CCOc1ccccc1C(CC(=O)N(C)C)NC(C)=O (configuration not stated),-2.972
13,Cc1cnn(Cc2cc(F)ccc2F)c1NC(=O)C1CCOCC1,-4.081
14,CC(O)CN1CCN(C(=O)CCOc2ccccc2F)CC1 (configuration not stated),109.3
15,CC(C)(CNc1cn[nH]c(=O)c1Cl)c1ccc2c(c1)OCO2,11.94
16,O=c1cccnn1CC1CN(c2ncc(F)cn2)Cc2nccn2C1 (configuration not stated),114.7
17,Cc1cc(N2CCC3(CCCN(CCO)C3=O)C2)nc(C)c1C#N (configuration not stated),111
18,OCCOCc1n[nH]c2c1CN(Cc1cccs1)C2,-8.945
19,CC(CNC(=O)c1cccnc1O)Cn1cccn1 (configuration not stated),-0.5981
20,O=C(O)C(F)(F)F.O=C(O)C(F)(F)F.c1cnc(N2CCC3(CCN(CC4CC4)CC3)CC2)nc1,-4.913
21,CC(NC(=O)N(C)Cc1ccncc1)c1cn(-c2ccccc2)nn1 (configuration not stated),-5.138
22,COc1ccc(/C=C/CN2CCN(c3nccnc3C)CC2)cc1,1.299
23,CCN(C)S(=O)(=O)N(Cc1cscn1)c1ccccc1,-21.13
24,CN1CCN(Cc2cnc3n2CCN(C(=O)c2ccccn2)C3)CC1,-0.6061
25,Cc1cc(C)c2nc(CN3CCC(N4CCOC4=O)CC3)cc(O)c2c1,-3.092
26,COCCN(CCOC)c1nc2c(s1)c(C)nn2C,0.9407
27,COCCN(Cc1ccc(C)cc1)Cc1c[nH]cn1,-2.598
